NPC1 prom act: NPC1 promoter activation; AID 485313; Huh7 NPC1 promoter luciferase reporter, 24 h; hit rate 2.4% among 320,000; Potency, µM (top dose mostly 9.22 µM), most hits filed as activators; also: nearly all actives have a fitted effect of over 60% in size
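Stable NPC1-promoter luciferase Huh7 line; cpd (DMSO) 24 h, 37 °C, 5% CO2; Amplite luciferase reagent 10 min RT; luminescence readout. qHTS format.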
ELG1 genotox: inducers of genotoxicity in HEK293T ELG1-luciferase cells; Potency, µM (highest dose often 46 µM), hits mostly activators; AID 504466; HEK293T ELG1-luciferase reporter, luminescence, 16 h; hit rate 1.3% among 330,000; also: nearly all actives have a fitted effect of over 60% in size
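Genotoxic stress is detected as increased luminescence from luciferase-tagged ELG1 in HEK293T cells, measured with ONE-Glo after a 16 hr treatment at 37 °C.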
uPA generation: cell surface uPA generation inhibition; Potency, µM (highest dose often 38.3 µM), most hits filed as inhibitors; cell surface uPA generation assay, qHTS; hit rate 0.31% among 330,000; AID 540303; active = well fitted inhibition curve with a large enough effect; inconclusive = small, poorly fitted or top-dose-only effect; inactive = no such curve, though single readings can be large or run the other way; tested in mouse RAW 264.7 cells; also: nearly all actives have a fitted effect of over 55% in size
SMN2 splice enh: increases expression of the SMN2 splice variant; AID 1458; HEK293 SMN2-luciferase splicing reporter, luminescence, 30-36 h; hit rate 2.8% among 210,000; Potency, µM (titrated, usually from 46.1 µM), most hits filed as activators; also: nearly all actives have a fitted effect of over 55% in size
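qHTS luciferase splicing reporter: luminescence rises when SMN2 exon 7 is included in transfected HEK293 cells. Compound exposure lasted 30-36 h at 37C, with 4.5 mM final sodium butyrate as control, followed by a ONE-Glo read.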
FLuc counter: firefly luciferase modulation, counter-screen for miR-21 project; P08659; purified FLuc, Km substrates, luminescence inhibition; hit rate 6.9% among 360,000; Potency, µM (doses to about 57.5 µM), hits mostly inhibitors; AID 588342; also: nearly all actives have a fitted effect of over 55% in size
Target sequence (P08659 whole entry, looked up): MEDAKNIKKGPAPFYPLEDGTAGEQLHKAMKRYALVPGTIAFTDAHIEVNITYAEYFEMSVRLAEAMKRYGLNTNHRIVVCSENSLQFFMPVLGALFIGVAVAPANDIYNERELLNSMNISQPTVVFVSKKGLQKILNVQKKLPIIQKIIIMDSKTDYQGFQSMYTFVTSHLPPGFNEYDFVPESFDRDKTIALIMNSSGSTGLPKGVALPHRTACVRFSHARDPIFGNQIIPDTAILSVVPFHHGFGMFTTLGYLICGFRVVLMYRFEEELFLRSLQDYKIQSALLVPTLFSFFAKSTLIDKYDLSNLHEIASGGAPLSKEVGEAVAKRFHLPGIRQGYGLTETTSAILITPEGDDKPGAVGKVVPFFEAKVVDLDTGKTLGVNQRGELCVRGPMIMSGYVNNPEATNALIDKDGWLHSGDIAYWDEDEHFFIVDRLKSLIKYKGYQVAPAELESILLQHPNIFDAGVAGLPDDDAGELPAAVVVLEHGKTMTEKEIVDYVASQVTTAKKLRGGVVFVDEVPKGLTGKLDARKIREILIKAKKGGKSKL
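Biochemical qHTS of compounds, final roughly 60 µM downward over six points, against 10 nM purified firefly luciferase using Km concentrations of substrates (10 uM D-luciferin, 10 uM ATP) in Tris acetate pH 7.5 buffer; luminescence output.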
Rab9 prom act: Rab9 promoter activation; Huh7 Rab9 promoter-luciferase reporter, luminescence, 24 h; Potency, µM (titrated, usually from 9.22 µM), actives largely listed as activators; hit rate 2.8% among 320,000; also: nearly all actives have a fitted effect of over 60% in size
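Steps: seed 1500 Huh7 Rab9-luc cells per well, rest 2 h at 37 °C; add compound in DMSO; incubate 24 h; add luciferase reagent, 10 min ambient; read luminescence.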
Numbers stand for hits; – = inactive; ? = inconclusive; · = no result shown; [ ] = dose if it differs, or a comment. The list is not random: actives were taken first. Their share in the collection is about 7.3%. Unless noted, calls follow the shape of the dose curve; as a rule, active = well fitted curve in the direction sought with a large enough effect; inconclusive = small, poorly fitted or top-dose-only effect, or another doubt; inactive = no such curve, though single readings can be large; an effect the other way counts as inactive or inconclusive.

SMILES	NPC1 prom act	ELG1 genotox	uPA generation	SMN2 splice enh	FLuc counter	Rab9 prom act
O=C(Nc1ccc(F)c(F)c1)c1ccc2c(c1)OCO2	2.5µM	3.7µM	–	–	9.5µM	?
Cc1ccc(C)c2sc(N)nc12	–	–	–	·	–	–
BrC/C=C/CBr	·	·	·	–	·	·
O=C(Nc1ccccc1)Nc1nnc(-c2ccccc2)s1	?	–	–	·	–	?
COc1ccc(OCc2nc(-c3ccc(-n4cccc4)cc3)no2)cc1	·	·	·	·	–	·
Cc1ccc(C2=N/C(=C\c3c(C)nn(-c4ccccc4)c3N3CCCC3)C(=O)O2)cc1	–	–	–	–	–	–
c1ccc(NC2=NCCCCS2)cc1	–	–	–	–	–	–
Cc1ccc(N2CCn3c2nc2c3c(=O)n(Cc3cccc(Cl)c3)c(=O)n2C)cc1C	·	·	·	·	–	·
COc1ccc(CCC(=O)N2CCc3ccccc32)cc1	?	?	–	–	9.53µM	?
N#Cc1c(-c2ccccc2)cc(-c2ccccc2)nc1SCC(O)CS(=O)(=O)Cc1ccccc1 (configuration not stated)	·	·	·	–	–	·
CCC(CC)C(=O)Nc1ccc(C(=O)OCc2cc(=O)n3nc(C4CC4)sc3n2)cc1	·	·	·	·	–	·
Cc1[nH]n(C(N)=S)c(=O)c1N=Nc1cc(-c2ccc(Br)cc2)[nH]n1	–	–	–	?	1.69µM	?
CCC(=O)N1CCc2cc(Br)cc(S(=O)(=O)N3CCCC(C(=O)NCc4ccc(C)cc4)C3)c21 (configuration not stated)	·	·	·	–	–	·
Cc1cccc(NC(=O)CSc2cc(C)c3ccccc3n2)c1	·	·	·	8.9µM	–	·
Cc1cc(NC(=O)c2cc(-c3ccc(C)s3)nc3ccccc23)no1	–	–	–	–	?	–
COc1cccc(C(=O)COc2cccc(NC(=O)c3ccco3)c2)c1	–	–	–	·	27µM	–
O=C(Nc1ccccc1)O[C@@H]1C[C@H]2CCC(=O)N3CC[C@@H](C1)[C@@H]23	?	?	·	·	21µM	?
COc1cc(NC(=O)c2nn(-c3ccc(F)cc3)c(=O)n(C)c2=O)cc(OC)c1OC	·	·	·	·	–	·
CC(=O)c1ccccc1OC(=O)COc1ccc(Cl)cc1C	–	–	–	–	17µM	–
COc1ccc(CCNC(=O)Cn2nc(-c3ccc(Cl)cc3)ccc2=O)cc1OC	·	·	·	·	–	·
COc1ccccc1-c1cc(C(=O)Nc2cccnc2)no1	?	18µM	·	–	6.7µM	–
COc1ccc(C2C(=O)N(C3CCC(C)CC3)CC(=O)N2Cc2ccccc2Cl)cc1OC (configuration not stated)	·	·	·	·	–	·
COc1ccc(-c2nnc(SCC(=O)c3ccc[nH]3)o2)cc1	3.16µM	?	·	8.91µM	4.26µM	1.58µM
Cc1c(O)ccc(-c2n[nH]c(C(=O)O)c2-c2nc3ccccc3s2)c1O	–	–	–	·	17µM	–
O=C(OCC(=O)N1CCOCC1)c1ccc2ccccc2c1O	3.2µM	?	–	·	17µM	4µM
SMILES	NPC1 prom act	ELG1 genotox	uPA generation	SMN2 splice enh	FLuc counter	Rab9 prom act
NNC(=O)c1cccc(COc2cccc(Br)c2)c1	?	–	–	?	?	?
Cc1ccc(C(=O)Nc2nccc(-c3cccs3)n2)cc1	–	–	–	–	13µM	–
CC(=O)Nc1cccc(N/C=C(\C=O)c2nc3ccccc3o2)c1	–	–	–	?	19µM	–
Cc1ccc(NC(=O)Cc2csc(C)n2)c(C)c1	·	·	·	–	–	·
CCOc1ccc(CCNC(=O)c2ccc(CS(=O)Cc3ccccc3Cl)o2)cc1 (configuration not stated)	–	–	–	·	24µM	–
CCCCOc1ccccc1C(=O)N(Cc1cccc(F)c1)C1CCS(=O)(=O)C1 (configuration not stated)	·	·	·	–	–	·
COc1ccccc1C(=O)NC1(C(F)(F)F)C(=O)Nc2c1c(=O)[nH]c(=O)n2-c1ccc(F)cc1 (configuration not stated)	·	·	·	–	?	·
Cc1cccc2c1-c1sc(C(=O)Nc3nccs3)cc1CO2	2.5µM	?	–	?	2.4µM	1.1µM
CCN(CC)S(=O)(=O)c1cc(C(=O)Nc2ccccc2C(=O)O)ccc1OC	–	–	–	–	6µM	–
CCOC(=O)Cc1csc(N/N=C\c2cccc(Br)c2)n1	–	–	–	–	?	–
CCc1ccc(OCc2nc(-c3ccc(OC)c(OC)c3)no2)c(Br)c1	·	·	·	–	–	·
CCOc1ccc(NC(=O)c2c(C)nn(-c3ccc(F)cc3)c2-n2cccc2)cc1	·	·	·	·	–	·
C=CCOC(=O)N[C@H](c1ccccc1)C(C(C)=O)C(C)=O	·	·	·	–	·	·
O=C(NNC(=S)Nc1ccccc1Cl)c1ccccc1	2.51µM	?	–	·	13.5µM	1.58µM
O=c1c(Cl)c(Cl)cnn1-c1ccccc1	–	–	3.5µM	–	–	–
COc1ccc(C2=Nn3c(nnc3-c3ccc(OC)cc3)SC2)cc1	–	?	–	?	–	–
Cc1cccc(N2CCN(C3(c4ccccc4)C(=O)c4ccccc4C3=O)CC2)c1C	·	·	·	·	–	·
Cc1csc(-c2coc3cc(O)cc(C)c3c2=O)n1	?	21µM	–	?	9.5µM	?
COc1ccc(NC(=S)NC(=O)c2ccc3c(c2)OCCO3)cc1	·	?	–	·	·	·
CNc1nnc(-c2cccc(N(C)C)c2)s1	?	11µM	–	14µM	15µM	?
Cc1ccc(CN2CCC(CNC(=O)Nc3cccc(C)c3C)C2)cc1 (configuration not stated)	·	·	·	–	–	·
COc1ccc(Cc2nc3ccc(C(=O)N4CCCC4)cc3o2)cc1	3.2µM	?	–	·	13µM	2.2µM
Cc1ccc(/C=C/c2nc3ccccc3n2S(=O)(=O)c2ccc(Br)cc2)cc1	·	·	·	·	0.76µM	·
O=C(Nc1nccs1)c1cc2c(s1)-c1ccccc1OC2	2µM	8.2µM	?	10µM	1.7µM	3.2µM
CCOC(=O)C(C)On1c(-c2ccc(Cl)cc2)nc2ccc([N+](=O)[O-])cc21 (configuration not stated)	–	–	–	–	15µM	–
SMILES	NPC1 prom act	ELG1 genotox	uPA generation	SMN2 splice enh	FLuc counter	Rab9 prom act
CC(=O)c1c(CC(=O)O)[nH]n(-c2nc3ccccc3s2)c1=O	–	–	·	–	12µM	?
COc1cccc(-c2cc(C(=O)Nc3cccc(O)c3)no2)c1	?	?	·	–	0.43µM	?
Cn1cccc1/C=C1\SC(=O)N(c2ccc(O)cc2)C1=O	?	?	–	12.6µM	?	?
Cc1nn(-c2ccccc2)c(N)c1N=Nc1ccc2ccccc2c1	?	?	–	12.6µM	10.7µM	3.55µM
Cc1ccc(NC(=O)Cn2c(=O)n(Cc3ccc(F)cc3)c(=O)c3cccnc32)cc1C	·	·	·	–	–	·
O=C(O/N=C1\C(=O)N(c2ccccc2)c2ccccc21)C1CC1	–	–	–	–	–	–
